According to PubChem BioAssay:
Values without a mark were called inactive. The list shows a part of the results. Active and inactive are the calls of the source.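 The calls were made as follows, unless noted: active = mean inhibition above a cutoff equal to the average over all tested compounds plus one standard deviation (cut at about 70% in these data); inactive = the rest.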

Assays:
[1] = biological target: Photoreceptor-specific nuclear receptor (Homo sapiens) (UniProt Q9Y5X4); test: NR2E3 agonist confirmation in cells, cell-based, luminescence, CHO-S two-hybrid (AID 624378;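 active = average inhibition above a cutoff equal to the mean inhibition of all tested compounds plus one SD, cut at about 70% in these data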;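 also: 0% = DMSO in NR2E3 cells and 100% = DMSO in cells lacking NR2E3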); conditions: CHO-S mammalian two-hybrid NR2E3-NCOR, luciferase luminescence; at 3.98 µM; hits give high values
[2] = GAL4-VP16 reporter modulators, confirmation, counter-screen for NR2E3 agonist project, cell-based, luminescence, CHO-S, high throughput (AID 624379); conditions: CHO-S GAL4-VP16 luciferase reporter, at 3.98 µM, hits give high values;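 also: luciferase from a UAS reporter driven by GAL4-VP16 transactivation; 0% = DMSO with VP16-transfected cells and 100% = DMSO with cells lacking VP16; higher means less reporter light so more repression of VP16 activity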
[3] = biological target: Receptor-interacting serine/threonine-protein kinase 2 (Homo sapiens) (UniProt O43353); test: NOD2-RIPK2 binding disruptors, retest, confirmation, fluorescence, CHO cells, BLA complementation, triplicate (AID 624370;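 active = mean inhibition across replicates above a set limit taken from the earlier primary screen, cut at about 21% in these data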;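 also: 0% = DMSO-only wells and the high end = clavulanate BLA-blocked wells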); conditions: CCF4 FRET, at 4.98 µM, hits give high values
[4] = beta-lactamase reporter inhibitors in CHO cells, confirmation, artefact control for NOD2-RIPK2 interaction inhibitor project, cell-based, CHO-K1 CMV-bla, CCF4 FRET, fluorescence (AID 624371;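 active = mean inhibition above the low-control mean inhibition plus three low-control SD, cut at about 11% in these data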;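 also: 0% = DMSO only wells and 100% = clavulanate high control wells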); conditions: CCF4 FRET ratio, counterscreen, at 4.98 µM, hits give high values
[5] = biological target: (Lyso)-N-acylphosphatidylethanolamine lipase (Mus musculus) (UniProt Q8VD66); test: ABHD4 inhibitors, retest, confirmation, biochemical, fluorescence polarization, mouse (AID 720658;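 active = mean inhibition across replicates above the hit cutoff set in the primary screen, cut at about 30% in these data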;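 also: 0% = wild-type ABHD4 with DMSO and 100% = catalytically dead S159A mutant with DMSO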); conditions: purified mABHD4, FP-Rh probe fluorescence polarization; at 8.92 µM; hits give high values
[6] = test system: DAF-12 nuclear receptor (Heterodera glycines), GAL4-LBD fusion; test: H. glycines DAF-12 receptor agonists, confirmation, cell-based, luminescence, HEK293, GAL4-LBD fusion (AID 743050;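 active = mean activation over triplicate wells above the hit cutoff derived from the earlier primary screen, cut at about 11% in these data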;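 also: 0% = DMSO low control and 100% = 2 mM sodium butyrate high control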); conditions: HEK293 GAL4-hgDAF12 luciferase reporter, agonist mode; at 6.8 µM; hits give high values; percent of butyrate response
[7] = biological target: Oxysterols receptor LXR-beta (Homo sapiens) (UniProt P55055); test: LXR agonists, Gal4 luciferase reporter, confirmation, counter-screen for hgDAF-12 agonist project, cell-based, luminescence, HEK293, H. glycines campaign (AID 743051;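 active = mean activation of the triplicate above a set limit carried over from the primary screen, none filed active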); conditions: 24 h, at 6.8 µM, hits give high values
[8] = StAR promoter reporter inhibitors, counter-screen for LRH-1 inverse agonist project, cell-based, luminescence, high throughput (AID 651611; in the data active = inhibition above about 28%); conditions: StAR promoter luciferase reporter counterscreen, at 3.6 µM, hits give high values
[9] = biological target: Nuclear receptor subfamily 5 group A member 2 (Homo sapiens) (UniProt O00482); test: LRH-1 (NR5A2) inverse agonists, retest, confirmation, cell-based, luminescence (AID 651613; in the data active = inhibition above about 42%;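 also: HEK293T cells co-transfected with LRH-1 and StAR promoter luciferase reporter; 0% = vehicle wells and 100% = parental cells lacking receptor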); conditions: cell-based LRH-1 luciferase reporter, inverse agonism; at 3.6 µM; hits give high values
[10] = biological target: Steroidogenic factor 1 (Homo sapiens) (UniProt Q13285); test: SF1 (NR5A1) inverse agonists, counter-screen for LRH-1 inverse agonist project, cell-based, luminescence, high throughput (AID 651614; in the data active = inhibition above about 44%;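 also: cells cotransfected with StAR promoter reporter and SF1 expression vector; 0% = vehicle on cells with receptor and 100% = vehicle on cells lacking receptor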); conditions: cell-based SF1 luciferase reporter, at 3.6 µM, hits give high values
[11] = VP16 transactivation reporter inhibitors, counter-screen for LRH-1 inverse agonist project, cell-based, luminescence, high throughput (AID 651615; in the data active = inhibition above about 33%); conditions: Gal4-VP16 luciferase reporter cells, at 3.6 µM, hits give high values

Sequence of Photoreceptor-specific nuclear receptor (Homo sapiens) (Q9Y5X4 whole entry, looked up, the tested form may be a part): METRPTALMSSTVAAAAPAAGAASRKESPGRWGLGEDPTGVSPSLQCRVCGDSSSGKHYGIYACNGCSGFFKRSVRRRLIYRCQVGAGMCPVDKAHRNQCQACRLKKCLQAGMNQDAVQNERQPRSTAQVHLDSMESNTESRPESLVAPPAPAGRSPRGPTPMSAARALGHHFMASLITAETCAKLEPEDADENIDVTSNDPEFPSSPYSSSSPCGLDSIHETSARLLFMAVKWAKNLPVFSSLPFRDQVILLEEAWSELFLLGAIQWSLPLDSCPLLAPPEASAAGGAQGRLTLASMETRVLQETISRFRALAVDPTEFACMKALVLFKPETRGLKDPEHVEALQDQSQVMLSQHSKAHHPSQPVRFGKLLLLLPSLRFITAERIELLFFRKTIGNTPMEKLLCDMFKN
Sequence of Receptor-interacting serine/threonine-protein kinase 2 (Homo sapiens) (O43353 whole entry, looked up): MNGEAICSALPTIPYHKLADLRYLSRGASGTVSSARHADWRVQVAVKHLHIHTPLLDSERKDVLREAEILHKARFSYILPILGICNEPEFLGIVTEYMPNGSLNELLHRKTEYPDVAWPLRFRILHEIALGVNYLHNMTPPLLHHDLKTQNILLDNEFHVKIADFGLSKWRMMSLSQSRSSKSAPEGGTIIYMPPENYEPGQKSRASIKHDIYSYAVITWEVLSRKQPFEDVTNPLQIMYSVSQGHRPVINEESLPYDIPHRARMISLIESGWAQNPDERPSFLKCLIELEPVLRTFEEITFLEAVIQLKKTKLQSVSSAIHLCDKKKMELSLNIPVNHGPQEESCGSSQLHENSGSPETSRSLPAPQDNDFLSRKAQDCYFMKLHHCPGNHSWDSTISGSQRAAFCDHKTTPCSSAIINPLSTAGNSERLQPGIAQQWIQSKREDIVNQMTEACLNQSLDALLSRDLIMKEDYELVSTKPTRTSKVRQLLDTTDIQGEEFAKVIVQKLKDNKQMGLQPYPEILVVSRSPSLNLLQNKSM
Sequence of Steroidogenic factor 1 (Homo sapiens) (Q13285 whole entry, looked up, the tested form may be a part): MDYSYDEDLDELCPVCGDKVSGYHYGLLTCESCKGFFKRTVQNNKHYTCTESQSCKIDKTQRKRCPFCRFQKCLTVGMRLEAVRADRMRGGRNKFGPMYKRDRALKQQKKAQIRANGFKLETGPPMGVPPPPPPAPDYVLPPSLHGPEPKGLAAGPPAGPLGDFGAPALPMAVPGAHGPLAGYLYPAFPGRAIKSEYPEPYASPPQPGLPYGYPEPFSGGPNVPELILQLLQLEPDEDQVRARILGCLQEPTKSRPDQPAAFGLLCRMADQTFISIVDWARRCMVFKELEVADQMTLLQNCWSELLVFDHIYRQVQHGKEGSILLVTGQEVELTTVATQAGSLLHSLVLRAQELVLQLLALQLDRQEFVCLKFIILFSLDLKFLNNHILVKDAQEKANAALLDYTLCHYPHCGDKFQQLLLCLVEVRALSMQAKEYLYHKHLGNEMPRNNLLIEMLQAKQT
Sequence of Oxysterols receptor LXR-beta (Homo sapiens) (P55055 whole entry, looked up, the tested form may be a part): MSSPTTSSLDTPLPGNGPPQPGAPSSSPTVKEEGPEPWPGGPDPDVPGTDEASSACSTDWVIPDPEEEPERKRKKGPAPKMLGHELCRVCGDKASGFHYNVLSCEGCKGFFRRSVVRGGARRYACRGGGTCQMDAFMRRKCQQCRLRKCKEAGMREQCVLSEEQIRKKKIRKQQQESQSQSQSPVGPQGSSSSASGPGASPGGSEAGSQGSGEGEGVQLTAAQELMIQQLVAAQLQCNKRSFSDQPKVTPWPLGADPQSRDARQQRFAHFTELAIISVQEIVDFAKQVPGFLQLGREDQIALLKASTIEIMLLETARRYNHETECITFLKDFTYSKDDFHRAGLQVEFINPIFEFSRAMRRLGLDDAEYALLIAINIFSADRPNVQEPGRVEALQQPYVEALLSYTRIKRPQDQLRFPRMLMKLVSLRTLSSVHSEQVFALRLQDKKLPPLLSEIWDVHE
Sequence of Nuclear receptor subfamily 5 group A member 2 (Homo sapiens) (O00482 whole entry, looked up): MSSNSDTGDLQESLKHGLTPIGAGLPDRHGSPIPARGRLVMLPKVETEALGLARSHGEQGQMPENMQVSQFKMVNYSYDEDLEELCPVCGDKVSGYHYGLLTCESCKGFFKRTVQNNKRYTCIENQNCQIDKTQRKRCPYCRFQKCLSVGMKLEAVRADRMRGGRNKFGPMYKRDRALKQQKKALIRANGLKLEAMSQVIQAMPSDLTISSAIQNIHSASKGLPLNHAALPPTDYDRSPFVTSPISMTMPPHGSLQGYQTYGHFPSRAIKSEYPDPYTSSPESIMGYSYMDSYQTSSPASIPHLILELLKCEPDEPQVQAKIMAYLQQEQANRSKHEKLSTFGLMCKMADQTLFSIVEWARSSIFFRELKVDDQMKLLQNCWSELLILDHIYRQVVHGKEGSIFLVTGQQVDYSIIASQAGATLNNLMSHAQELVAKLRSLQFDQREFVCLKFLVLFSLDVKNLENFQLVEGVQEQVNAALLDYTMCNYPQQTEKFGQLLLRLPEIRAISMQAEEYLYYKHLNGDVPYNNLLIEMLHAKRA
Sequence of (Lyso)-N-acylphosphatidylethanolamine lipase (Mus musculus) (Q8VD66 whole entry, looked up, the tested form may be a part): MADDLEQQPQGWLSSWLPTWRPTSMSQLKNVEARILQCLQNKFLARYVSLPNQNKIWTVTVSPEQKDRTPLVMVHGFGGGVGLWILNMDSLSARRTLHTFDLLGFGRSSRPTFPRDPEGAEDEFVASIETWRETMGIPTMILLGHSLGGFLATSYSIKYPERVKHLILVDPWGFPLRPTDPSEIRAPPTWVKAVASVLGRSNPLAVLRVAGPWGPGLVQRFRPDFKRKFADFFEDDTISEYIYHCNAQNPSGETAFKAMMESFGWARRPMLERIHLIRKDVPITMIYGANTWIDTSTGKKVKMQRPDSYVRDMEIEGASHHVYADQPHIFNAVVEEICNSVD

OC(c1ccc(Cl)cc1)c1ncc(-c2ccc(Cl)cc2)[nH]1 (stereo not drawn)
inhibition [1]: 79.4% (active)
inhibition [2]: 58.9%

CC1CCCCN1S(=O)(=O)c1ccc(C(=O)Nc2nnc(-c3cccs3)o2)cc1 (stereo not drawn)
inhibition [1]: 49.5%
inhibition [2]: 32%

Cc1cccc(N2CCN(C(=O)c3cccc(S(=O)(=O)N4CCc5ccccc5C4)c3)CC2C)c1 (stereo not drawn)
inhibition [1]: 52%
inhibition [2]: 49%

O=[N+]([O-])c1ccc(NS(=O)(=O)c2ccccc2)c(Cl)c1
inhibition [1]: 77.9% (active)
inhibition [2]: 43.9%

O=C(O)c1ccc2c(c1)C(=O)N(c1ccc(/C=C/C(=O)c3ccccc3)cc1)C2=O
inhibition [3]: 5.5%
inhibition [4]: 0.39%
inhibition [5]: 0.6%
activation [6]: 1.47%
activation [7]: 0.05%

Cc1cc2nc(-c3ccc(Cl)cc3)c(Cc3cccc(F)c3)n2c(C)c1Br
inhibition [1]: 36.1%
inhibition [2]: -25.9%

Cc1ccc(S(=O)(=O)N2[C@@H](c3ccc(Br)cc3)C(C(=O)O)=C[C@H]2CC2CCCC2)cc1
inhibition [1]: 26.2%
inhibition [2]: 26.5%

CCOC(=O)C1=C(C)N(C[C@@H]2CC[C@@H](Cc3ccc(-c4ccccc4)cc3)O2)C(=O)NC1c1ccc([N+](=O)[O-])cc1 (stereo partly drawn)
inhibition [3]: -2.24%
inhibition [4]: -1.01%

CCC(C)C(N=C1NS(=O)(=O)c2ccccc21)C(=O)N1CCC(C)CC1 (stereo not drawn)
inhibition [1]: 41%
inhibition [2]: -4.13%

CCCC1CCC(=NNC(=S)NCCc2ccccc2)CC1 (stereo not drawn)
inhibition [1]: 3.69%
inhibition [2]: -1.56%

COC(=O)c1ccc(NC(=O)c2ccccc2NS(=O)(=O)c2ccccc2)cc1
inhibition [1]: 77.4% (active)
inhibition [2]: 57.7%

O=C1/C(=C\c2ccc([N+](=O)[O-])cc2)CS(=O)(=O)C/C1=C/c1ccc([N+](=O)[O-])cc1
inhibition [3]: 91.8% (active)
inhibition [4]: 4.33%
inhibition [1]: 96% (active)
inhibition [2]: 53.2%
inhibition [8]: 2.1%
inhibition [9]: 89.5% (active)
inhibition [10]: 79.7% (active)
inhibition [11]: 70.2% (active)

c1ccc(C2c3[nH]c4ccccc4c3CCN2Cc2cccn2-c2cccnc2)nc1 (stereo not drawn)
inhibition [1]: -1.67%
inhibition [2]: -5.76%

CCOc1ccc(S(=O)(=O)N2CCCCCC2)c2ccccc12
inhibition [1]: 50.4%
inhibition [2]: -4.92%

CN(Cc1cn(Cc2ccc(C(F)(F)F)cc2)nn1)C1CN(Cc2cn(Cc3ccc(C(F)(F)F)cc3)nn2)S(=O)(=O)C1 (stereo not drawn)
inhibition [1]: 86.8% (active)
inhibition [2]: 63.3%

CCC1(C)Cc2c(sc3[nH]c(=S)n(Cc4ccccc4)c(=O)c23)CO1 (stereo not drawn)
inhibition [1]: 70.9% (active)
inhibition [2]: 34.4%

O=C(c1ccc(N2CCCC2=O)cc1)N1CCN(c2ccc(C(F)(F)F)cc2[N+](=O)[O-])CC1
inhibition [1]: 93.2% (active)
inhibition [2]: 74.9% (active)
